An excerpt weighted towards active compounds, which were near 8.9% of everything screened.
ALDH1A1 block – inhibitors of human aldehyde dehydrogenase 1A1; Potency, µM (titrated, usually from 75.3 µM), for inactives: top-dose activity, negative = inhibition, hits mostly inhibitors; Purified ALDH1A1, NADH fluorescence, propionaldehyde substrate; 220,000 tested, 7.3% active; P00352; active means well fitted inhibition curve with a large enough effect, not every such curve was filed as active; inconclusive means small, poorly fitted or top-dose-only effect, or another doubt; inactive means no such curve, though single readings can be large or run the other way;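 further: potency means the concentration at half of the fitted maximal effect; plate controls were no enzyme wells and a reference inhibitor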
Target sequence (P00352 whole entry, looked up): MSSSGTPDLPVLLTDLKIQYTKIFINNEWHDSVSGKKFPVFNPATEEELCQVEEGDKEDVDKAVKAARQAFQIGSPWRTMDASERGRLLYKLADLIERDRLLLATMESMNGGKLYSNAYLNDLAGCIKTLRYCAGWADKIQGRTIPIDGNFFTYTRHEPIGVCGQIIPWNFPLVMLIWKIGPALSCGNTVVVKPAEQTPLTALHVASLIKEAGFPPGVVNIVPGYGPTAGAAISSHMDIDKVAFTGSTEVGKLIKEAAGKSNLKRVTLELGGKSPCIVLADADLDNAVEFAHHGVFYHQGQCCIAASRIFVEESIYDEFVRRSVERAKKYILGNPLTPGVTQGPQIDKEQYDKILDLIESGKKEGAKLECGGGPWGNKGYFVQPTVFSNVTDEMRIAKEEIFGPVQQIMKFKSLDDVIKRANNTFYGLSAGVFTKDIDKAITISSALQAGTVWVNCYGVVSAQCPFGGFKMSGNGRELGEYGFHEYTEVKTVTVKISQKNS
IMPase cell inh – membrane-permeable compound that blocks inositol monophosphatase | inhibition (IP1 accumulation), % at 46.1 µM | 120,000 tested, under 10 active | P97697 | AID 901 | CHO-M1 cells, IP1 accumulation, HTRF TR-FRET ratio; active means well fitted curve in the direction sought with a large enough effect in the signal ratio, not every such curve was filed as active; inconclusive means small, poorly fitted or top-dose-only effect, or a change in a side signal; inactive means no such curve, though single readings can be large or run the other way; the % refers to the signal ratio;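 further: cells stimulated with carbachol in lithium chloride buffer; plate controls were DMSO basal wells for no effect and reference inhibitor wells for full effect; higher means more IMPase inhibition seen as more IP1 and lower FRET ratio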
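Carbachol-driven Gq signalling in CHO-M1 cells (2000/well) generates IP1. Compounds that block IMPase raise IP1 and so reduce the FRET signal from Eu-anti-IP1 and d2-IP1 after a 10 min room-temperature lysis.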
ALOX12 inhib – blocks human 12-lipoxygenase activity | P18054 | 150,000 tested, 0.12% active | purified 12-hLO, xylenol orange hydroperoxide absorbance | AID 1452 | Potency, µM (doses to about 57.1 µM), inactives show at the top dose activity change, negative = inhibition, most hits filed as inhibitors; further: potency means the concentration at half of the fitted maximal effect; nearly all actives have a fitted effect of over 55% in size
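150 nM 12hLO, 25 mM Hepes pH 7.0 + 0.01% Triton X-100; cpd preinc 15 min RT; 40 uM arachidonic acid, 30 min RT; Fe-XO 30 min; A573/A405 ratio as read-out.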
IMPase Li inh – IMPase inhibition in cells with lithium potentiation | CHO-M1 cells, IP1 TR-FRET (IP-One), carbachol + lithium | Potency, µM (top dose mostly 59.4 µM), without a hit: top-dose activity, negative = IMPase inhibition, hits mostly inhibitors | 210,000 tested, 0.35% active;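 further: IP1 builds up when IMPase is blocked and the TR-FRET signal falls; potency means the concentration at half of the fitted maximal effect; plate controls were basal vehicle for no effect and high inhibitor control for full effect; nearly all actives have a fitted effect of over 50% in size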
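CHO cells stably expressing M1 receptor (2000/well, cultured 16–30 h) treated 30 min at 37C with compound plus low lithium. Cytosolic IP1 by TR-FRET (665/620 ratio and 620 channel) after 10 min lysis; AC50 by Hill fit.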
HPGD block – inhibitors of human 15-hydroxyprostaglandin dehydrogenase (HPGD). Potency, µM, inactives show top-dose activity change, negative = inhibition, usual class: inhibitors. purified HPGD, NADH fluorescence kinetic, PGE2 substrate. 150,000 tested, 4.3% active; active means well fitted inhibition curve with a large enough effect, not every such curve was filed as active; inconclusive means small, poorly fitted or top-dose-only effect, or another doubt; inactive means no such curve, though single readings can be large or run the other way; further: potency means the concentration at half of the fitted maximal effect
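20 nM HPGD preincubated 15 min at room temperature with compound in 50 mM Tris-HCl pH 8, 0.01% Tween 20. Started with 1 mM NAD+ and 30 uM prostaglandin E2; NADH fluorescence (360/450 nm) read 5 times over 30-s intervals, last minus first.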
NPSR antag – neuropeptide S receptor (human) antagonism, cAMP | CHO-NPSR cells, cAMP TR-FRET, antagonist mode | Potency, µM (top dose mostly 38.3 µM), without a hit: at the highest dose activity change, negative = inhibition, usual class: inhibitors | Q6W5P4 | AID 1461 | 220,000 tested, 1% active; further: potency means the concentration at half of the fitted maximal effect; nearly all actives have a fitted effect of over 50% in size
* hit, by the source's call; u = inconclusive; x = no result given; [ ] = dose if it differs, or a comment. Unless noted, the call rests on the fitted dose curve; in most records, active means well fitted curve in the direction sought with a large enough effect; inconclusive means small, poorly fitted or top-dose-only effect, or another doubt; inactive means no such curve, though single readings can be large; an effect the other way counts as inactive or inconclusive. Unless noted, on the % scale 0 is the no-effect control and ±100 the full control effect.

SMILES	ALDH1A1 block	IMPase cell inh	ALOX12 inhib	IMPase Li inh	HPGD block	NPSR antag
CN1CCN(C(=O)C2CCC(CNS(=O)(=O)c3cccc4cccnc34)CC2)CC1 (configuration not stated)	0.0%	-0.1	4.5%	5.7%[38.3 µM]	15.8µM*	-9.7%[46.1 µM]
Oc1ccccc1-c1cc(C(F)(F)F)[nH]n1	x	x	x	x	x	1.0%
O=C1C(=Cc2ccco2)C(=O)c2ccccc21	12.6µM*	x	-1.5%	0.2%	-24.4%	-11.7%
Brc1ccccc1C1=Nn2c(nnc2-c2ccccc2)SC1	u	3.2	-4.4%	12.3%[38.3 µM]	15.8µM*	u
CCOC(=O)c1c(NC(=S)Nc2ccc(F)cc2)sc2c1CCC2	-11.5%	-15.4	-13.9%	-29.9%[38.3 µM]	0.9%	12.2%[46.1 µM]
COc1ccc(COC(=O)N/C=C/c2ccco2)cc1	28.2µM*	x	x	8.0%	x	0.7%
Cc1cc(NS(=O)(=O)c2ccc(NC(=S)NC(=O)c3ccc(Cl)cc3Cl)cc2)no1	-0.1%	0.5	u	-2.5%[38.3 µM]	25.1µM*	-20.4%[46.1 µM]
CCOC(=O)C1=C(Cc2ccc(OC)cc2)C(=O)c2ccccc2C1=O	u	9.0	-21.4%	37.9%[38.3 µM]	31.6µM*	u
O=C(Oc1nsnc1N1CCOCC1)c1ccccc1	28.2µM*	6.8	-5.5%	-3.9%[38.3 µM]	-26.7%	-26.2%[46.1 µM]
Cc1ccc(CN(CC(=O)NC(C)(C)C)C(=O)CNC(=O)c2cccs2)cc1	9.1%	x	x	3.6%	x	-6.1%
Cc1nc(SC2CCOC2=O)c2c(C)c(C)sc2n1 (configuration not stated)	22.4µM*	u	2.6%	7.08µM*	-6.4%	25.6%[46.1 µM]
COc1ccc(-n2nnc3c(SCC(=O)N4CCN(c5ccccc5)CC4)ncnc32)cc1	u	x	-0.7%	x	-2.3%	x
N#CCCn1cc(/C=C/C(=O)O)c(-c2ccc(F)cc2)n1	12.9%	x	x	2.6%	x	12.0%
Cc1cc(NC(=O)C2CCCCC2)nc2c1c(=O)oc1ccccc12	u	2.5	5.1%	10.2%[38.3 µM]	-19.3%	7.3%[46.1 µM]
CCOC(=O)N1CCN(C(=O)CN(c2cc(Cl)ccc2OC)S(=O)(=O)c2ccccc2)CC1	25.1µM*	10.9	-8.5%	11.2%[38.3 µM]	-5.2%	-17.3%[46.1 µM]
CC(/C=C/c1ccco1)=N\NC(=O)CNc1ccc2ccccc2c1	7.94µM*	x	x	25.0%	x	-18.4%
O=CN[C@@H](Cc1cnc[nH]1)C(=O)O	0.4%[13.5 µM]	x	8.5%[11.4 µM]	-3.0%	-6.5%	x
Cc1cc(Cl)ccc1NC(=S)Nc1cccnc1	-7.8%	2.4	-3.3%	10.2%[38.3 µM]	1.8%	-8.9%[46.1 µM]
CCCS(=O)(=O)c1nnnn1-c1cccc(OC)c1	1.41µM*	17.3	-3.1%	42.2%[38.3 µM]	22.4µM*	10µM*
Cc1[nH]c(=O)[nH]c(=O)c1S(=O)(=O)N1CCOCC1	-0.7%	-4.7	8.1%	-21.9%[38.3 µM]	-12.3%	-7.7%[46.1 µM]
Cc1ccc(N/N=C(/Sc2nnnn2-c2ccccc2)C(=O)c2ccccc2)cc1	3.16µM*	x	-3.7%	5.8%	-11.9%	-25.5%
COc1ccc(OC)c(C2C(C#N)=C(N)Oc3c2c(C)nn3-c2cccc(Cl)c2)c1 (configuration not stated)	u	-3.9	-18.6%	4.2%[38.3 µM]	-24.7%	-15.7%[46.1 µM]
COc1cccc(C(=O)Nc2ccc(N(C)C)cc2)c1OC	u	15.0	1.9%	30.6%[38.3 µM]	-8.1%	-8.9%[46.1 µM]
COC(=O)c1c(N2C(=O)CC(Sc3ccccc3C(=O)O)C2=O)sc2c1CCCC2 (configuration not stated)	0.447µM*	x	x	-10.2%	x	0.6%
CCc1ccc(NC(=O)C2CC(=O)Nc3ncnn32)cc1 (configuration not stated)	25.1µM*	x	-0.8%	0.5%	-9.0%	13.9%
CCc1ccc(CN2CCC(CO)(CC3CCCCO3)CC2)o1 (configuration not stated)	8.91µM*	x	x	7.9%	x	19.1%
N#CC(c1ccccc1)c1ccc(C(=O)c2ccc(F)cc2)cc1 (configuration not stated)	20µM*	13.0	-7.7%	12.0%[38.3 µM]	u	u
Cc1ccc(S(=O)(=O)N2CCOCC2)cc1NC(=O)COC(=O)CNC(=O)c1ccc(Oc2ccccc2)cc1	-10.7%	x	1.0%	19.0%	-10.9%	-1.0%

High-throughput results deposited in PubChem BioAssay by National Center for Advancing Translational Sciences (NCATS).
